# High-throughput results from PubChem BioAssay.
# PLK1 PBD inh: qHTS for Inhibitors of PLK1-PDB (polo-like kinase 1 - polo-box domain): Primary Screen | Serine/threonine-protein kinase PLK1 (Homo sapiens), P53350 | 360,000 tested, 2.8% active | Potency, µM, without a hit: max response, negative = inhibition, actives largely listed as inhibitors | Plk1 PBD binding of FITC phosphopeptide, fluorescence polarization; further: series mostly up to about 57 µM; on the % scale 0 is the no-effect control and ±100 the full control effect; nearly all actives have a fitted effect of over 65% in size
# HP1b chromo inh: HTS for Inhibitors of HP1-beta Chromodomain Interactions with Methylated Histone Tails; Chromobox protein homolog 1 (Homo sapiens), P83916; AlphaScreen HP1-beta / biotin-H3K9me3 peptide binding; Potency, µM (series often up to 114 µM), without a hit: at the highest dose activity change, negative = inhibition, most hits filed as inhibitors; 390,000 tested, 0.56% active; further: nearly all actives have a fitted effect of over 70% in size
#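 Compound inhibition of the preformed complex between 50 nM HP1-beta and 50 nM biotinylated H3K9me3 peptide was read by AlphaScreen. Buffer was PBS pH 7.4 with 0.01% Tween-20. Incubations ran 30 min at room temperature, with 10 ug/mL donor/acceptor beads.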
# G9a block: qHTS Assay for Inhibitors of Histone Lysine Methyltransferase G9a; Histone-lysine N-methyltransferase EHMT2 (Homo sapiens), Q96KQ7; G9a H3K9 monomethylation, AlphaScreen, 2 h; Potency, µM (doses to about 102 µM), inactives show top-dose activity, negative = inhibition, actives largely listed as inhibitors; 350,000 tested, 8.8% active; AID 504332, 2011; further: on the % scale 0 is the no-effect control and ±100 the full control effect; nearly all actives have a fitted effect of over 75% in size
#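 Methyltransferase reactions run at room temperature for 2 h (20 nM enzyme, 500 nM biotin-H3K9 peptide, 20 uM SAM) after a 15 min compound preincubation; product detected by AlphaScreen beads and anti-H3K9me1 antibody.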
# 12-LOX inh: Primary qHTS assay for inhibitors of human arachidonate 12S-lipoxygenase (ALOX12): Round 2; 580,000 tested, 1.1% active; Potency, µM (top dose mostly 108 µM), without a hit: at the highest dose activity change, negative = inhibition, actives largely listed as inhibitors; purified 12hLO, xylenol orange hydroperoxide absorbance; further: on the % scale 0 is the no-effect control and ±100 the full control effect
# Target sequence (P18054 whole entry, looked up): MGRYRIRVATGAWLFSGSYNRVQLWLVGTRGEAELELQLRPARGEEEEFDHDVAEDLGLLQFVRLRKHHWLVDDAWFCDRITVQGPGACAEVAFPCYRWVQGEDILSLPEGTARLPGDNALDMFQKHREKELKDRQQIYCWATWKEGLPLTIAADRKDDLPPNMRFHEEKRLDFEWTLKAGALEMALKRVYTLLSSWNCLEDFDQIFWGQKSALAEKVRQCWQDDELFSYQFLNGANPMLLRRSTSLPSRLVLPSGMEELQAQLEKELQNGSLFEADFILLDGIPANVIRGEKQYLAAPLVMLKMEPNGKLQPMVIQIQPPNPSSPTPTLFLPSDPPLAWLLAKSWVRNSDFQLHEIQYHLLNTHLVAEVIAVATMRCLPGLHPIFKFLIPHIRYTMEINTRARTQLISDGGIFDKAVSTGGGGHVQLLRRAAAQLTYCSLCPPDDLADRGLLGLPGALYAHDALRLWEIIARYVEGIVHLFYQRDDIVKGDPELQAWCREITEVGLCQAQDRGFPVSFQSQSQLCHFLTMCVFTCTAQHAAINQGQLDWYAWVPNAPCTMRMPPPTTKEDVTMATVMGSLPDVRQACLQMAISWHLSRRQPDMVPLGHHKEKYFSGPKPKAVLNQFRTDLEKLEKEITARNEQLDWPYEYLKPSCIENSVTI
#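 Purified human 12hLO at 150 nM in 25 mM Hepes, 0.01% Triton X-100, pH 7.0, preincubated 15 min at room temperature with compound. Reaction started with 40 uM arachidonic acid, 30 min at room temperature. Hydroperoxide measured by Fe-xylenol orange, 573/405 nm absorbance ratio.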
# JMJD2A Tudor inh: qHTS Assay for Inhibitors of JMJD2A-Tudor Domain; AID 504339, 2011; 390,000 tested, 4.4% active; Lysine-specific demethylase 4A (Homo sapiens), O75164; Potency, µM (doses to about 114 µM), for inactives: at the top dose activity change, negative = inhibition, usual class: inhibitors; AlphaScreen JMJD2A-Tudor / H3K4me3 peptide binding; further: on the % scale 0 is the no-effect control and ±100 the full control effect; nearly all actives have a fitted effect of over 50% in size
# BAZ2B inh: qHTS Assay for Inhibitors of BAZ2B; Bromodomain adjacent to zinc finger domain protein 2B (Homo sapiens), Q9UIF8; 360,000 tested, 4.4% active; Potency, µM (doses to about 114 µM), inactives show top-dose activity change, negative = inhibition, hits mostly inhibitors; AlphaScreen BAZ2B-H3K14Ac peptide displacement; further: on the % scale 0 is the no-effect control and ±100 the full control effect; nearly all actives have a fitted effect of over 60% in size
#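 Multi-concentration screen (max 110 uM) measuring displacement of acetylated histone H3 peptide from BAZ2B by AlphaScreen, using 50 nM protein, 50 nM peptide and 10 ug/mL streptavidin donor plus Ni-chelate acceptor beads.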
# * hit, by the source's call; ? = inconclusive; · = not tested or not shown; [ ] = dose if it differs, or a comment. Sampled rows, rich in hits. Any-hit rate of the full collection: about 9%. The call rests on the fitted dose curve; in most records, active means well fitted curve in the direction sought with a large enough effect; inconclusive means small, poorly fitted or top-dose-only effect, or another doubt; inactive means no such curve, though single readings can be large; an effect the other way counts as inactive or inconclusive. Potency means the concentration at half of the fitted maximal effect.
SMILES,PLK1 PBD inh,HP1b chromo inh,G9a block,12-LOX inh,JMJD2A Tudor inh,BAZ2B inh
N#CC1=C(N)Oc2n[nH]c(-c3cccs3)c2C1c1cccs1 (stereo not given),23.8µM*,13.8%,-2.6%[12.7 µM],-12.5%,-24.8%,-27.6%
COC[C@@H]1CN(S(=O)(=O)c2cn(C)cn2)C[C@H]1c1ccncc1,·,·,·,12.7%,·,·
N#Cc1ccc(CNc2ccc(F)c(F)c2F)cc1,·,·,·,-26.5%,·,·
Nc1ccc(S(=O)(=O)NNC(=O)C(=O)NNc2ccccc2)cc1,-7.2%,22.8%,1.78µM*,-23.3%,-4.1%,-39.0%
Cc1ccc2c(c1)c1c3n2CCN(C(=O)C2CC2)C3CCC1 (stereo not given),-3.4%,-1.0%,39.8µM*,?,-34.5%,?
COc1ccc(-n2c(=O)[nH]cc(C(=O)Nc3ccc4c(c3)OCO4)c2=O)cc1OC,2.3%,25.8%,?,-6.8%,?,-25.0%
CCCC[C@@H]1CNC(=S)N1CCC12CC3CC(CC(C3)C1)C2,-16.2%,36.7%,13.1%[59 µM],35.5µM*,-31.4%,-13.0%
CC[n+]1c(/C=C/C=C/N(C(C)=O)c2ccccc2)sc2ccccc21,107.5%,-30.3%,29.0%[0.501 µM],?,79.4µM*,28.2µM*
Cc1cc(NC(=O)CCCC(=O)NCc2ccccc2)no1,-8.7%,9.8%,-4.7%,7.0%,-0.7%,-21.8%
COc1ccc(CN=Cc2c(C(F)(F)F)[nH][nH]c2=O)cc1,26.7µM*,-1.1%,-11.2%[59 µM],13.0%,79.4µM*,9.9%
Cc1ccc2oc(=O)c3cc(C(=O)NCCN4CCc5ccccc5C4)sc3c2c1,2.8%,39.0%,50.1µM*,13.2%[57.4 µM],-23.6%,-28.1%
O=C(NCCC1CCCC1)c1cccs1,8.3%,34.0%,22.9%,-1.9%,8.9%,-4.5%
O=C(CSc1ccc(-c2cccnc2)nn1)Nc1ccccc1,-5.9%,21.2%,12.3%,0.0%,-6.2%,-4.1%
O=C(/C=C/c1ccco1)NC(=S)NNC(=O)c1ccco1,?,-4.0%,11.2µM*,-10.7%,-21.4%,2.4%
CCc1sc(C(=O)NC)cc1Br,-5.0%,6.2%,0.0%[59 µM],?,-17.9%,?
Cc1nn(CCCC(=O)NCc2ccccc2Br)c(=O)c2c1sc1ccccc12,·,40.8%,-43.3%[59 µM],-10.3%,-3.3%,-11.1%
O=C(NC(=S)Nc1ccc(F)c(Cl)c1)C1CC1,-9.1%,43.0%,56.2µM*,?,-4.1%,-14.4%
CCCCc1noc(CSc2nnnn2-c2ccccc2OC)n1,·,·,·,-10.8%,·,·
Cc1ccc(CNC(=O)c2ccc(CSCc3cccc(C)c3)o2)cc1,·,44.9%,4.1%[59 µM],?,15.3%,26.3%
COc1ccc(-c2ccc3c(c2)C(=O)N2CCN(C(=O)c4cccc(F)c4)C[C@@H]2C(=O)N3)cc1,·,·,·,-4.7%,·,·
CC(C)NC(=O)CSCc1coc(-c2ccc(Cl)cc2)n1,·,·,·,-0.6%,·,·
Cc1cccc(-n2cc(CN(C)Cc3nccn3C)c(-c3cccc(F)c3)n2)c1,-11.9%,?,15.8µM*,-20.2%,39.8µM*,?
COc1ccc(C2=[N+](C)CCn3cccc32)c(OC)c1,-21.2%,?,7.08µM*,?,17.8µM*,-34.3%
